Laboratory results from PubChem BioAssay (NCI).
“And” between values parts separate entries of the source, which are not always exact repeats. Equal values may be shown once. This is part of a sample that, as a whole, favours compounds with a hit. Of some 83,000 tested, about 20% had one in any assay.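 A percent growth of 40 corresponds to 60% growth inhibition; 0 means no net growth; -100 means all cells died. Active threshold: below 10.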 The source made the active and inactive calls.

system: SR leukemia; experiment: NCI-60 one-dose screen, 48 h (100 = growth as untreated, 0 = no growth, -100 = all killed); conditions: 10 µM unless noted
Procedure: Growth inhibition of the SR human tumor cell line is measured as a screen for anti-cancer activity. Cells are grown in 96 well plates and exposed to the test compound for 48 hours. Compounds are tested at a single concentration, which is 10^-5 M for most compounds. The reported endpoint is percent growth (GI% or GIPRCNT), where numbers from 0 - 100% represent growth inhibition, and numbers from -100% - 0 represent cell death. For example, a value of 40 represents 60% growth inhibition. A value of 0 means no net growth occurred over the course of the experiment. A value of -40 indicates 40% of cells at the beginning of the experiment died by the end of the experiment. A value of -100 means all cells are dead at the end of the experiment.
NCI-60 Human Tumor Cell Lines Screen was performed using the standard one-dose NCI protocol, which is described in more detail at https://dtp.cancer.gov/discovery_development/nci-60/default.htm.
Compounds with GIPRCNT values below 10 were considered active. Activity score was based on GIPRCNT using the following formula: […]
Score is 0 for GIPRCNT values of 100 or above, 50 for GIPRCNT values of 0, and 100 for GIPRCNT values of -100.

SMILES	growth
CCCN1C(=O)NC(=O)C(CC)(N2C(=O)c3c(F)c(F)c(F)c(F)c3C2=O)C1=O (stereo not given)	-76.5% (active)
O=C(O)c1cc([N+](=O)[O-])cc([N+](=O)[O-])c1	120% (inactive)
CCOC(=O)c1cncn1C(C)c1ccccc1 (stereo not given)	90.2% (inactive)
Cc1cc2c(cc1-c1ccnc(/C=C/C(=O)O)c1)C(C)(C)CCC2(C)C	77.9% (inactive)
C[C@]12CC[C@H]3[C@@H](C[C@@H]4SC(Nc5cccc(F)c5)=N[C@@]45CC(=O)CC[C@]35C)[C@@H]1CCC2=O	-11.9% (active)
C/C(=C(\c1ccc(OCCN2CCOCC2)cc1)c1ccc(OC(=O)Cc2ccccc2)cc1)c1ccc(Cl)cc1	114% (inactive)
C[C@]12CCc3sc(Nc4ccc(F)cc4)nc3C1=CC[C@@H]1[C@@H]2CC[C@]2(C)C(=O)CC[C@@H]12	19.5% (inactive)
COC(=O)C1=CCCN(C)C1	99.7% (inactive) and 110% (inactive)
CCC(=O)C(CC(C)N1CCCCCC1)(c1ccccc1)c1ccccc1 (stereo not given)	102% (inactive)
N[C@@H](CCC(=O)CCl)C(=O)O	71.3% [20 µM] (inactive)
N#CCC(=O)c1ccccc1	107% (inactive)
Oc1ccccc1C=NCCN=Cc1ccccc1O.[Fe]	73.2% (inactive)
CN1CCc2cc3c(cc2C1O)OCO3 (stereo not given)	101% (inactive)
COc1ccc2c(c1)c(-c1nc(-c3c[nH]c4ncccc34)cs1)cn2CCCCN1CCOCC1	-17.5% (active)
NC(N)=NC(N)=Nc1ccc(Cl)cc1	94.9% (inactive)
C[C@]12CCC3[C@@H](C[C@@H]4SC(Nc5ccccc5)=N[C@@]45CC(=O)CC[C@]35C)[C@@H]1CCC2=O (stereo not given in full)	-5.37% (active)
CC[C@@H](C)C(=O)O[C@H]1[C@H](O)[C@H]2[C@@H](CN3C[C@@H](C)CC[C@H]3[C@@]2(C)O)[C@@H]2C[C@]34O[C@]5(O)[C@@H](OC(=O)[C@@](C)(O)CC)CC[C@@]3(C)[C@@H]5[C@@H](OC(C)=O)[C@@H](OC(C)=O)[C@H]4[C@@]21O	100% (inactive)
O=S(=O)(c1ccc(O)cc1)c1ccccc1O	103% (inactive)
ClC1OC(Cl)(Cl)C(Cl)(Cl)OC1(Cl)Cl (stereo not given)	95% (inactive)
N#Cc1ccc(Cl)cc1	87% (inactive)

SMILES	growth
CCCCCCCCCCCCCCCC[N+](C)(C)Cc1ccccc1	5.4% (active) and -55% (active)
Cc1cc(N(CCCl)CCCl)ccc1/C=N\NC(=O)c1cccnc1	23.4% (inactive) and 54.5% (inactive)
CC1(C)C2CCC1(CS(=O)(=O)O)C(=O)C2 (stereo not given)	105% (inactive) and 117% (inactive)
Cc1cc[c-]cc1.Fc1c[c-]c(-c2ccccn2)c(F)c1.N#CCC[PH+](CCC#N)c1ccccc1.[Pt+2]	7.03% (active)
Cc1cc(N)ccc1N	110% (inactive)
CCCCCCCCCCCCCCCCCC1OCC(COC(=O)O[C@@H](C(=O)O[C@H]2C[C@@]3(O)[C@@H](OC(=O)c4ccccc4)[C@@H]4[C@]5(OC(C)=O)CO[C@@H]5C[C@H](O)[C@@]4(C)C(=O)[C@H](OC(C)=O)C(=C2C)C3(C)C)[C@@H](NC(=O)c2ccccc2)c2ccccc2)O1 (stereo not given in full)	18% (inactive)
CC[C@H](C)[C@H](NC(=O)[C@H]1CCCCN1C)C(=O)N(C)[C@H](C[C@@H](OC(C)=O)c1nc(C(=O)NC23C4C5C2C2C3C4C52C(=O)OC)cs1)C(C)C (stereo not given in full)	2.77% (active)
O=C(NC1=NCC[Se]1)c1ccccc1O	19% (inactive)
O=P(O)(Nc1ccccc1)Nc1ccccc1	104% (inactive)
Cc1cc[n+](CCc2ccccc2)cc1	101% (inactive)
CCCC[C@H]1C(=O)O[C@H](C)[C@H](NC(=O)c2cccc(NC=O)c2O)C(=O)O[C@@H](C)[C@@H]1OC(=O)CC(C)C	49.4% (inactive)
C=CCOC(=O)C(Br)CC (stereo not given)	100% (inactive)
COc1ccc(N(CC(=O)NCCC[Te]c2ccccc2)C(=O)c2ccccc2)cc1	10.3% (inactive)
N#CC(NC(=O)CCl)=C(Cl)Cl	-18.2% (active)
C(=NC1CCCCC1)=NC1CCCCC1	89.5% (inactive) and 83.7% (inactive)
O=c1[nH]c(=O)[nH]c(=O)[nH]1	104% (inactive)
CCCCOC(N)=O	96.1% (inactive)
CC(=O)Nc1nc2c(s1)C1=CC[C@H]3[C@@H]4CC[C@H](OC(C)=O)[C@@]4(C)CC[C@@H]3[C@@]1(C)CC2	21.5% (inactive)
Cc1ccc(NC2=N[C@]34CC(=O)CC[C@]3(C)[C@H]3CC[C@]5(C)C(=O)CC[C@H]5[C@@H]3C[C@@H]4S2)c(C)c1	-0.627% (active)
Oc1cc(N2CC2)c(O)cc1N1CC1	21.6% (inactive)
